# Data reported in PubChem BioAssay.
# The source made the active and inactive calls. Unless noted, no rule for the calls is given here.
# Assays:
# [1] = tested on: Wnt5a (protein binding on small-molecule microarray); test: Wnt5a binders on small-molecule microarray, primary screen, biophysical, 635/667 nm fluorescence (AID 1142); conditions: 635 nm fluorescence, higher = more signal;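 also: fluorescence read at 667 nm with signal to noise per printed feature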
# [2] = cell viability in Huh7 cells, primary screen, cytotoxicity control for HCV replication inhibitor project, CellTiter-Glo luminescence, basal, 48 h (AID 1143); conditions: Huh7 HCV replicon, higher = more signal, called active from +8 up or from −8 down;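 also: Huh7 hepatoma cells carrying a hepatitis C replication reporter with no stimulus; test concentration not given here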
# [3] = P. aeruginosa biofilm formation inhibitors, primary screen, PAO1 strain, BacTiter-Glo luminescence, LB-PBS (AID 1144); conditions: 12 h, higher = more signal
# [4] = CREB reporter modulators without forskolin, primary screen, cell-based, PC12, CRE-LacZ reporter, unstimulated (AID 1145); conditions: no forskolin, luminescence, 4.5 h, higher = more signal, called active from +8 up or from −8 down
# [5] = CREB reporter modulators under forskolin, primary screen, cell-based, PC12, CRE-LacZ reporter, forskolin-stimulated (AID 1146); conditions: luminescence, 4.5 h, higher = more signal, called active from +8 up or from −8 down;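 also: PC12 cells with 6xCRE LacZ reporter stimulated by forskolin 10 µM; beta-galactosidase reporter signal reflecting CREB driven transcription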
# [6] = target: Streptavidin (Streptomyces avidinii) (UniProt P22629); test: streptavidin binders on small-molecule microarray, primary screen, artefact control for SMM compound annotation, biophysical, 635/667 nm fluorescence (AID 1147); conditions: streptavidin binding, higher = more signal;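 also: signal reflects streptavidin binding to arrayed compounds as a control protein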
# Sequence of Streptavidin (Streptomyces avidinii) (P22629 whole entry, looked up): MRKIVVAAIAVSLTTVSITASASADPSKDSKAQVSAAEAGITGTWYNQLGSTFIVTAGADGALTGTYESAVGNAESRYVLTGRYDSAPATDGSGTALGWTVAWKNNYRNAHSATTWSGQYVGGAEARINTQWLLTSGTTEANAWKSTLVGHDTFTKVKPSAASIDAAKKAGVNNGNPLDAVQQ
# [7] = small-molecule binders of probe aInhba, primary screen, biochemical, small-molecule microarray, 635/667 nm fluorescence (AID 1148); conditions: higher = more signal;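 also: score merges 667nm spot fluorescence with signal-to-noise for antibody binding to printed compounds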
# Torsin-1A (Homo sapiens) [8] = target: Torsin-1A (Homo sapiens) (UniProt O14656); test: torsin A binders from cell lysate, primary screen, small-molecule microarray, wild-type, 635/667 nm (AID 1149); conditions: COS7 hTOR1A-WT lysate, 635 nm fluorescence, higher = more signal
# Sequence of Torsin-1A (Homo sapiens) (O14656 whole entry, looked up): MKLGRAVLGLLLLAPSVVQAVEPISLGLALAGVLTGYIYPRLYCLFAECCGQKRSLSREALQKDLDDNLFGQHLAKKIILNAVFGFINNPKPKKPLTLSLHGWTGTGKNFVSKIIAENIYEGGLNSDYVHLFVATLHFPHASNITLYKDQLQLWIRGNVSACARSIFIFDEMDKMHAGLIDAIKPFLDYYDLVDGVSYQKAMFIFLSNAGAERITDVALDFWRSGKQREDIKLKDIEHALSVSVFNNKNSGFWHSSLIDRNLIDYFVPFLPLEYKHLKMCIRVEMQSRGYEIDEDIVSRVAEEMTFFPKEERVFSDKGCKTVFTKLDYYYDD
# Torsin-1A (Homo sapiens) [9] = target: Torsin-1A (Homo sapiens) (UniProt O14656); test: small-molecule binders of mutant TOR1A in lysate, primary screen, cell lysate, small-molecule microarray, COS7 lysate, 635/667 nm fluorescence (AID 1150); conditions: COS7 hTOR1A mutant lysate, 635 nm fluorescence, higher = more signal;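 also: score pools 667 nm emission and signal to noise measuring lysate protein binding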
# [10] = tested on: Sonic hedgehog protein (Shh); test: small-molecule binders of Shh protein, primary screen, biochemical, small-molecule microarray, 635/667 nm fluorescence (AID 1151); conditions: small-molecule microarray binding, 635 nm fluorescence; higher = more signal;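 also: Shh protein binding to compounds spotted on small-molecule microarray slides; score combines spot fluorescence intensity with signal-to-noise across triplicate slides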
# [11] = E. coli DRC41 culture turbidity changes, primary screen, E. coli filamentation inducer project, strain DRC41, OD650, 48 h (AID 1152);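 also: E. coli MC1000 strain DRC41 lacking acrAB efflux pump and sulA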; conditions: E. coli DRC41 (acrAB sulA), higher = more signal, called active from +8 up or from −8 down
# [12] = small-molecule binders of probe aLefty1, primary screen, biochemical, small-molecule microarray, 635/667 nm fluorescence (AID 1153); conditions: higher = more signal;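 also: score merges spot fluorescence with signal-to-noise ratio from the scanned slide images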
# [13] = PSAC antagonists in infected red cells, primary screen, cell-based, P. falciparum Indochina, OD700, 1 h (AID 1154); conditions: P. falciparum Indochina infected RBC osmotic lysis, higher = more signal, called active from +8 up or from −8 down
# [14] = PSAC antagonists in infected red cells, primary screen, cell-based, P. falciparum Indochina, OD700, 2 h (AID 1155);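 also: lysis reports solute entry through the parasite surface anion channel PSAC; channel blockers reduce lysis of infected cells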; conditions: P. falciparum Indochina infected erythrocytes, osmotic lysis OD700; higher = more signal, called active from +8 up or from −8 down
# [15] = osmotic lysis modulators in infected erythrocytes, primary screen, PSAC antagonist project, cell-based, P. falciparum Indochina, OD700, 3 h (AID 1156); conditions: higher = more signal, called active from +8 up or from −8 down
# [16] = PSAC antagonists in infected red cells, primary screen, cell-based, P. falciparum Indochina, OD700, 18 h (AID 1157); conditions: P. falciparum Indochina infected erythrocytes, osmotic lysis OD700, 18 h; higher = more signal, called active from +8 up or from −8 down
# [17] = modulators of S6 phosphorylation in cells, primary screen, cell-based, A549, cytoblot, luminescence, serum-stimulated (AID 1158); conditions: A549 phospho-S6 cytoblot, 5 h, higher = more signal;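 also: serum-stimulated A549 lung adenocarcinoma cells; signal is phosphorylated S6 detected by cytoblot immunostaining with HRP secondary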
# [18] = target: NADPH oxidase 2 (Homo sapiens) (UniProt P04839); test: NOX2-dependent H2O2 signal modulators, primary screen, NOX inhibitor project, cell-based, HEK293-NOX2, PMA-stimulated, Amplex Red fluorescence (AID 1159); conditions: 45 min, higher = more signal, called active from +8 up or from −8 down; also: test concentration not given here
# Sequence of NADPH oxidase 2 (Homo sapiens) (P04839 whole entry, looked up): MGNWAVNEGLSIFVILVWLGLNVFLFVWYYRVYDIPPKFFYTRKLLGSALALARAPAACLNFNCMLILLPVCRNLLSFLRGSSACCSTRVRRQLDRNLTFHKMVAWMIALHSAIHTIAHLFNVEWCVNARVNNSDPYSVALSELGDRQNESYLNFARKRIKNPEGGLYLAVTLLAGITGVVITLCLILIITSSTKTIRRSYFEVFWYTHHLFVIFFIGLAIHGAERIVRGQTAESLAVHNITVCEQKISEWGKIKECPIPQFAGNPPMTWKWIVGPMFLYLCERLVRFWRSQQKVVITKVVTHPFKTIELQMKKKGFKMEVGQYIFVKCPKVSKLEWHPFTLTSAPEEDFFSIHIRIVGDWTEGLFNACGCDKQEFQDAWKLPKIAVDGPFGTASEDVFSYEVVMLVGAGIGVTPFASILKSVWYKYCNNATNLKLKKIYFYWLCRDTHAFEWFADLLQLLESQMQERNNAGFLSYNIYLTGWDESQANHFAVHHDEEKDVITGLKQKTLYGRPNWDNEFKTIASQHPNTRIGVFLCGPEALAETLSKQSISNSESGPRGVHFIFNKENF
# [19] = target: NADPH oxidase 4 (Homo sapiens) (UniProt Q9NPH5); test: NOX4-dependent H2O2 signal modulators, primary screen, NOX inhibitor project, cell-based, HEK293-NOX4, tetracycline-induced, Amplex Red fluorescence (AID 1160); conditions: 45 min, higher = more signal, called active from +8 up or from −8 down
# Sequence of NADPH oxidase 4 (Homo sapiens) (Q9NPH5 whole entry, looked up): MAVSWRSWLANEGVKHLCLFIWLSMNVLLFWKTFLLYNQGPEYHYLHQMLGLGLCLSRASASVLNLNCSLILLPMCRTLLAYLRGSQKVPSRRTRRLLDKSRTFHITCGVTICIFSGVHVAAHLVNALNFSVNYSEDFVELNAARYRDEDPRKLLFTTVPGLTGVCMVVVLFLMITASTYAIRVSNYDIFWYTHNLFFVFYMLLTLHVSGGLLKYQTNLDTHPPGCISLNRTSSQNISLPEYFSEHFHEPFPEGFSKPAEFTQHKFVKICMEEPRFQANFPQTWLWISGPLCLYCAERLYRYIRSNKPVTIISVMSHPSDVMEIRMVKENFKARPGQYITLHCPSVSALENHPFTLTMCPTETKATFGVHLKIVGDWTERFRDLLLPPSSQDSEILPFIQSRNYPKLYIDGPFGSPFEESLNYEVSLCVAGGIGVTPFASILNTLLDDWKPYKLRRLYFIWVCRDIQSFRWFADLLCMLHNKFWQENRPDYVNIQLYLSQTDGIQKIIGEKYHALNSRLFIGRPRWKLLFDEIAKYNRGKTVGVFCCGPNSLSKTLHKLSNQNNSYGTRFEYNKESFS
# [20] = target: NADPH oxidase 5 (Homo sapiens) (UniProt Q96PH1); test: NOX5-dependent H2O2 signal modulators, primary screen, NOX inhibitor project, cell-based, HEK293-NOX5, Amplex Red fluorescence (AID 1161); conditions: HEK293-NOX5, ionomycin, 45 min, higher = more signal
# Sequence of NADPH oxidase 5 (Homo sapiens) (Q96PH1 whole entry, looked up): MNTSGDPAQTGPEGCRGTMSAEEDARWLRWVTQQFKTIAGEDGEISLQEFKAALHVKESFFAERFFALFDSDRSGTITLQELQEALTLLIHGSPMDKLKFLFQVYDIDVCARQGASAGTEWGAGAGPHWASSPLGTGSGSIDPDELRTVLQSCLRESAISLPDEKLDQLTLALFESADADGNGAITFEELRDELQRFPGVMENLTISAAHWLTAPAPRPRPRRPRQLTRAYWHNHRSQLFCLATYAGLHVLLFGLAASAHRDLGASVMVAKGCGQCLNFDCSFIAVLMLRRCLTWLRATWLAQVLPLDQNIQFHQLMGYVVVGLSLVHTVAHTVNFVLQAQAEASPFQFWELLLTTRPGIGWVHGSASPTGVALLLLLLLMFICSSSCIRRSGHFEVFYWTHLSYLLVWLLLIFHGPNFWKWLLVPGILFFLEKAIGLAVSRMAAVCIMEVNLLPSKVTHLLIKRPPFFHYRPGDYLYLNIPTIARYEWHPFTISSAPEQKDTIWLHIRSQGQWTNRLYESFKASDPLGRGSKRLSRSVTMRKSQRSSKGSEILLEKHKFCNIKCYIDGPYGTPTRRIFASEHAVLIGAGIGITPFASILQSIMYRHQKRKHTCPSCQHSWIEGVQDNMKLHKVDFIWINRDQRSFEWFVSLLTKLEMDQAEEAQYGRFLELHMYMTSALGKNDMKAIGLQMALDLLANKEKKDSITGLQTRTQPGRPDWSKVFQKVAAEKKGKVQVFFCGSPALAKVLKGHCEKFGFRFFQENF
SMILES,composite z-score [1],z-score [2],z-score [3],z-score [4],z-score [5],composite z-score [6],composite z-score [7],composite z-score (Torsin-1A (Homo sapiens) [8]),composite z-score (Torsin-1A (Homo sapiens) [9]),composite z-score [10],z-score [11],composite z-score [12],z-score [13],z-score [14],z-score [15],z-score [16],z-score [17],z-score [18],z-score [19],z-score [20]
CC(C)C(CO)N1C(=O)[C@@H]2[C@H]3C(=O)OCC=C[C@H]3OC23C=CCN(c2ccc(Cl)cc2)C(=O)[C@@H]13 (stereo not given in full),-0.0632,-0.755 (inactive),2.84 (inactive),0.203 (inactive),-0.652 (inactive),-0.446,-0.0987,-0.677,-0.377,-0.339,0.284 (inactive),-0.0642,0.0695 (inactive),0.406 (inactive),1.06 (inactive),0.035 (inactive),-0.4,1.1 (inactive),0.164 (inactive),1.78
C=CC[C@]1(C(=O)N2CCCCC2)N=C(c2ccc(OCCCO)cc2)O[C@H]1c1ccccc1CN=[N+]=[N-],0.518,-4.07 (inactive),-1.44 (inactive),1.45 (inactive),1.86 (inactive),0.997,0.121,0.0016,0.361,-0.27,0.678 (inactive),0.454,23.1 (active),4.57 (inactive),2.81 (inactive),1.08 (inactive),0.83,-3.31 (inactive),-0.616 (inactive),-1.46
COc1cc2c(cc1O)C(c1cccs1)N(Cc1cc3c(cc1Br)OCO3)CC2 (stereo not given),0.594,-4.04 (inactive),0.582 (inactive),0.0924 (inactive),0.726 (inactive),2.07,0.0268,0.835,1.16,0.305,-1.8 (inactive),-0.566,10.2 (active),2.26 (inactive),-1.06 (inactive),1.41 (inactive),0.0127,-4.19 (inactive),-2.38 (inactive),-2.26
COC(=O)C(CC#Cc1ccc2c(c1)[C@]1(C(=O)N2)[C@H](c2ccc(O)cc2)N2[C@H](c3ccccc3)[C@H](c3ccccc3)OC(=O)[C@H]2[C@@H]1C(=O)NC[C@H](O)c1ccccc1)C(=O)OC,0.0209,-0.075 (inactive),0.221 (inactive),-0.0566 (inactive),-0.0638 (inactive),0.379,0.0769,-0.207,0.276,1.68,-0.994 (inactive),-0.0518,1.13 (inactive),0.353 (inactive),-0.876 (inactive),-0.154 (inactive),-0.256,1.39 (inactive),0.318 (inactive),1.47
C=CC[C@]1(C(=O)N2CCOCC2)COC(c2ccc(OCCCO)cc2)=N1,0.0993,-2.76 (inactive),-0.974 (inactive),2.01 (inactive),-0.778 (inactive),1.76,0.166,1.74,2.16,0.935,0.323 (inactive),0.43,5.33 (inactive),0.2 (inactive),0.638 (inactive),0.301 (inactive),0.0334,-2.25 (inactive),-0.335 (inactive),-0.859
CCOC(=O)C1=C[C@@H](c2ccccc2)N(S(=O)(=O)c2ccc(C)cc2)[C@H]1c1ccc(OC)cc1,0.943,-2.61 (inactive),0.173 (inactive),-0.275 (inactive),-0.0617 (inactive),0.689,0.29,0.162,0.513,-0.0921,-1.11 (inactive),1.02,1.18 (inactive),1.07 (inactive),0.106 (inactive),0.512 (inactive),-0.887,0.156 (inactive),1.02 (inactive),-0.348
Cc1ccc(S[C@]2(C(=O)NCC(F)(F)F)CC(=O)N(Cc3cc(C(F)(F)F)cc(C(F)(F)F)c3)[C@@H]2c2ccc(CO)cc2)cc1,-0.824,-0.262 (inactive),0.75 (inactive),0.182 (inactive),-0.0993 (inactive),-0.638,-0.0933,-1.5,-1.2,0.319,-0.415 (inactive),-0.146,1.74 (inactive),0.594 (inactive),-0.573 (inactive),0.501 (inactive),-0.488,-0.0338 (inactive),0.0959 (inactive),0.496
COCCCNC(=O)[C@@H]1c2ccccc2C(=O)N(C(C)C)[C@H]1c1ccc(CO)cc1,0.389,-0.293 (inactive),0.701 (inactive),-0.179 (inactive),0.312 (inactive),-0.337,-0.045,-0.17,0.0072,0.499,-0.476 (inactive),0.142,0.178 (inactive),0.211 (inactive),-0.172 (inactive),0.206 (inactive),0.219,0.161 (inactive),-0.904 (inactive),-0.51
C=CCC(OC(C)=O)[C@@H]1[C@@H](N(Cc2cccc3ccccc23)C(=O)Cc2ccc(F)cc2)c2cc(OCCCO)ccc2N1C(=O)c1ccc2ccccc2c1 (stereo not given in full),0.107,-0.156 (inactive),-1.04 (inactive),-0.724 (inactive),1.06 (inactive),0.0722,-0.0774,-0.035,-0.183,0.508,0.978 (inactive),0.23,1.06 (inactive),0.479 (inactive),0.51 (inactive),0.484 (inactive),0.336,-1.5 (inactive),0.344 (inactive),0.453
